Bioassay records (PubChem)
Sampled rows, rich in hits. Any-hit rate of the full collection: about 10%.
RORg inh = ROR gamma (mouse) transcription inhibition | 310,000 compounds, 5.4% hits | Potency, µM (top dose mostly 53.6 µM), actives largely listed as inhibitors | P51450 | Drosophila S2 Gal4-RORgamma UAS-luciferase reporter, 20 h; note: nearly all actives have a fitted effect of over 60% in size
Target sequence (P51450 whole entry, looked up, the tested form may be a part): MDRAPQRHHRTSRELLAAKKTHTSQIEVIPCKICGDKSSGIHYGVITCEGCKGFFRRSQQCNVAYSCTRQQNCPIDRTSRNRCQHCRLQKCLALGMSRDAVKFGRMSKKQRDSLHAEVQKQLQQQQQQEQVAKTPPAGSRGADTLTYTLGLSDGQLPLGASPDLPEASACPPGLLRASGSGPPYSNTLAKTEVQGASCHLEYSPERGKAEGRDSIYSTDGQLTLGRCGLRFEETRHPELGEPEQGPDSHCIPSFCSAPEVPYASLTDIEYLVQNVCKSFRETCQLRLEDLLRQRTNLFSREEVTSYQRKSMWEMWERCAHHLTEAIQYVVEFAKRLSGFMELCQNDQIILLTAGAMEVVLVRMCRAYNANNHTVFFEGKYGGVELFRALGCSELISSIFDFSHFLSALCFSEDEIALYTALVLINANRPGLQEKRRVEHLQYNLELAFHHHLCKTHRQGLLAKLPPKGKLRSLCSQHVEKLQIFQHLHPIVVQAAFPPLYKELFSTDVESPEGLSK
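Compounds are pin-transferred onto Drosophila Schneider cells expressing a copper-inducible Gal4–ROR gamma transactivation domain fusion. After 1 hr, copper sulfate is added to 700 uM final; luciferase is read 20 hr later.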
SW480 rerep = DNA re-replication induction in SW480 cells | Potency, µM (series often up to 46.1 µM), most hits filed as activators | 340,000 compounds, 1.8% hits | SW480 DNA re-replication, Hoechst DNA content imaging, 48 h | AID 624297; note: nearly all actives have a fitted effect of over 55% in size
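Per well, 250 cells were exposed to pinned compound for 48 hr. Nuclear DNA was visualised with Hoechst (40 min, 37 C) and total object intensity recorded by fluorescence scanning.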
MCF10A rereplic = inducers of DNA re-replication in MCF 10A breast cells; AID 624296; Potency, µM (titrated, usually from 46.1 µM), hits mostly activators; MCF 10A DNA re-replication, Hoechst nuclear intensity, 48 h; 350,000 compounds, 2.9% hits; note: nearly all actives have a fitted effect of over 50% in size
VP16 counter = inhibits Gal4-VP16 luciferase reporter, ROR gamma counter-screen; Potency, µM (highest dose often 53.6 µM), actives largely listed as inhibitors; 310,000 compounds, 3.5% hits; Drosophila S2 Gal4-VP16 UAS-luciferase, luminescence, 20 h;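 note: Gal4-VP16 expression switched on by copper sulfate through the metallothionein promoter; nearly all actives have a fitted effect of over 50% in size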
ELG1 DNA repair = inhibitors of ELG1-dependent DNA repair in HEK293T cells. Potency, µM (top dose mostly 46.1 µM), most hits filed as inhibitors. HEK293T ELG1-luciferase reporter, luminescence, 16 h; DNA damage induced by 5-fluorouridine. 330,000 compounds, 2.3% hits. AID 504467; note: nearly all actives have a fitted effect of over 55% in size
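5-Fluorouridine DNA damage + compound/DMSO, 2,000 cells/well, 16 h, 37 °C/5% CO2. ONE-Glo, 30 min RT, luminescence. Readout = decrease in reporter signal.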
Of the large screens only hits and unclear results are named; the others gave an inactive call; ! = not confirmed by another sample. Calls come from the whole dose curve; as a rule, active = well fitted curve in the direction sought with a large enough effect; inconclusive = small, poorly fitted or top-dose-only effect, or another doubt; inactive = no such curve, though single readings can be large; an effect the other way counts as inactive or inconclusive.

CCOC(=O)c1c(NC(=O)C2=C(C)NC(=S)NC2c2ccc(F)cc2F)sc(C)c1C (centres undefined)	RORg inh 2.8µM, SW480 rerep inconclusive, MCF10A rereplic inconclusive, VP16 counter 6.3µM, ELG1 DNA repair inconclusive
COc1cc(O)cc2c1[C@@H]1Oc3c(ccc(O)c3CC=C(C)C)[C@@H]1CO2	none (no result: RORg inh, VP16 counter, ELG1 DNA repair)
C=CCn1c(C)cc(C(=O)Cn2nc(C(=O)O)c3ccccc3c2=O)c1C	RORg inh 15.8µM, VP16 counter inconclusive, ELG1 DNA repair inconclusive
CCOc1ccccc1N(CC(=O)Nc1cccc2ccccc12)S(C)(=O)=O	none
O=[N+]([O-])c1cnc(Nc2ccccc2)nc1Nc1ccccc1	RORg inh inconclusive
COc1ccc(NC(=S)NC2CCCCCC2)c(OC)c1	RORg inh 3.2µM, VP16 counter 7.1µM
COc1ccc(-n2c(-c3ccc(Br)cc3)n[nH]c2=S)cc1	RORg inh 2.24µM, VP16 counter 2.51µM
C=CCN1C(c2ccccc2)=CS/C1=C(\C#N)c1nnc2n1CCCCC2	ELG1 DNA repair 11µM
O=C(O)Cc1ccc(NC(=S)NCc2ccco2)cc1	none
CCN1CCN(c2cc(-c3ccccc3)nc3cc(-c4cccc(F)c4)nn23)CC1	SW480 rerep inconclusive, MCF10A rereplic 10µM, ELG1 DNA repair 23µM
COc1ccc(/C=N\NC(=O)c2cccc([N+](=O)[O-])c2)cc1Cn1cc([N+](=O)[O-])cn1	ELG1 DNA repair 15µM (no result: SW480 rerep, MCF10A rereplic)
COc1ccc(CCc2nnc(N)s2)cc1OC	none (no result: RORg inh, VP16 counter)
COc1ccccc1NC(=O)NNC(=O)CN1C(=O)COc2ccccc21	none
Cc1ccccc1C(=O)NC(=S)NCC1CCCO1 (centres undefined)	RORg inh 14.1µM, VP16 counter inconclusive
CC(=O)C[C@H](O)CC(=O)[C@H]1OC(=O)CCCCCCCc2ccccc21	MCF10A rereplic inconclusive (no result: RORg inh, VP16 counter)
O=c1cc(CCl)nc(Cc2c(Cl)cccc2Cl)[nH]1	SW480 rerep inconclusive, MCF10A rereplic 18µM (no result: RORg inh, VP16 counter, ELG1 DNA repair)
CCN(c1ccccc1)S(=O)(=O)c1ccc(Cl)c(NC(=O)COC(=O)c2cccc(OC)c2O)c1	SW480 rerep inconclusive
CS/C(=N\S(=O)(=O)c1cccs1)Nc1ccc(Br)cc1F	MCF10A rereplic 23µM!
CCCCNC(=S)NNC(=O)c1csc(C)c1CC	RORg inh 2.8µM
Clc1ccc(/C=N/Nc2ncnc3ccccc23)cc1Cl	RORg inh 1.41µM, MCF10A rereplic inconclusive, VP16 counter 3.55µM, ELG1 DNA repair inconclusive
C=CCN1C(=O)C2C(C(=O)NC3CCCC3)C3C=CC2(O3)C1C(=O)NC1CCCC1 (centres undefined)	none
Cc1ccc(-c2nnc(SCC(=O)N/N=C/c3ccc(C)s3)n2-c2ccc(C)cc2)cc1	RORg inh 18µM, MCF10A rereplic inconclusive, VP16 counter inconclusive, ELG1 DNA repair inconclusive (no result: SW480 rerep)
CCC(C)(C)NC(=O)c1cccc(NC(=O)C(C)C)c1	none
CCOC(=O)C1CCN(C(=O)c2sc3ncnc(N4CCC(C)CC4)c3c2C)CC1	RORg inh inconclusive, MCF10A rereplic inconclusive, ELG1 DNA repair 23.1µM
O=C(NC(C(=O)O)c1ccccc1)c1ccc(S(=O)(=O)N2CCOCC2)cc1 (centres undefined)	none
CC(=O)Nc1ccccc1C(=O)N1CCN(Cc2ccc3c(c2)OCO3)CC1	none
CC1=C(c2ccc(NN=C(C#N)C#N)cc2)NNC(=O)C1	RORg inh 22µM, SW480 rerep inconclusive, VP16 counter inconclusive (no result: ELG1 DNA repair)
COC(=O)N/N=C/c1ccc(-c2cc(Cl)cc(Cl)c2)o1	none
CCCCCCN1C=CC(=C2C(=O)c3ccccc3C2=O)C=C1	ELG1 DNA repair inconclusive
COc1ccc(CCNC(=O)c2cc3c(=O)n4ccccc4nc3n(CC3CCCO3)c2=N)cc1OC (centres undefined)	ELG1 DNA repair inconclusive
CSc1nnc(C(C)(C)C)c(=O)n1/N=C/c1ccccc1	none
Cc1ccc(-c2cc(C(=O)N/N=C/c3c(C)nn(-c4ccccc4)c3C)[nH]n2)cc1	RORg inh inconclusive, ELG1 DNA repair inconclusive (no result: SW480 rerep, MCF10A rereplic)
Cn1c(-c2ccc(Br)o2)nc2ccccc21	ELG1 DNA repair inconclusive
COc1ccccc1N(CC(=O)NCCSCc1ccc(C)cc1)S(=O)(=O)c1ccccc1	ELG1 DNA repair 16µM
O=C1OCCN1C(=O)[C@H]1[C@H](c2ccccc2)C(c2ccccc2)=NN1c1ccc(Br)cc1	SW480 rerep 18µM, MCF10A rereplic inconclusive
O=C(Nc1nccs1)c1ccc(Br)c(S(=O)(=O)N2CCCC2)c1	RORg inh inconclusive, VP16 counter inconclusive
CCOC(=O)c1sc2nc(CC(=O)OC)nc(NCCN(CC)CC)c2c1C	none
Cc1ccc(-n2c(-c3ccco3)n[nH]c2=S)cc1	RORg inh 11µM, VP16 counter inconclusive
COCCn1c(C)cc(/C=C(\C#N)C(=O)OCC(=O)Nc2ccc(S(N)(=O)=O)cc2)c1C	MCF10A rereplic 16µM (no result: RORg inh, VP16 counter)
CC1=CCC(/C=N\Nc2nnc3c(n2)[nH]c2ccccc23)CC1 (centres undefined)	ELG1 DNA repair inconclusive (no result: SW480 rerep, MCF10A rereplic)
Cc1cc(Cl)ccc1OCCNC(=S)NC(=O)c1cccnc1	RORg inh inconclusive
Cc1cccc(C)c1NC(=S)N1CCC(c2ccccc2)C1 (centres undefined)	RORg inh 16µM, VP16 counter 35µM
COc1ccc(-c2c(-c3ccc(C#N)cc3)oc(=O)c3cc(OC)c(OC)cc23)cc1	MCF10A rereplic inconclusive (no result: RORg inh, VP16 counter)
COc1cccc(/C=C/C(=O)OCC(=O)Nc2cccc(S(=O)(=O)NC3=NCCCCC3)c2)c1	none (no result: RORg inh, VP16 counter)
COc1ccc(-c2nc3cc(NC(=S)NC(=O)Cc4ccccc4)ccc3o2)cc1	RORg inh 4.5µM, MCF10A rereplic inconclusive, VP16 counter 2.5µM, ELG1 DNA repair inconclusive
Cc1ccccc1-c1ccc2ncnc(-n3ccnc3)c2c1	RORg inh 11µM, VP16 counter 13µM (no result: SW480 rerep, MCF10A rereplic, ELG1 DNA repair)
Cc1nn(-c2cccc(Cl)c2)c2nc(-c3ccco3)cc(C(=O)O)c12	MCF10A rereplic 14.6µM
COc1cc(/C=C(/C#N)c2nc(-c3cc4ccccc4oc3=O)cs2)cc([N+](=O)[O-])c1O	ELG1 DNA repair inconclusive (no result: SW480 rerep, MCF10A rereplic)
CCC(C(=O)NCc1ccco1)N(C(=O)CNS(=O)(=O)c1ccccc1)c1ccccc1C (centres undefined)	SW480 rerep inconclusive
CC1(C)SC(=S)N(/N=C/c2ccccc2O)C1N(O)C(=O)Nc1ccccc1 (centres undefined)	RORg inh 18µM, SW480 rerep inconclusive, MCF10A rereplic inconclusive, VP16 counter inconclusive, ELG1 DNA repair inconclusive
Cc1nn(-c2ccccc2)c(Cl)c1/C=C1\SC(=S)NC1=O	RORg inh inconclusive, SW480 rerep 20.6µM, MCF10A rereplic 10.3µM, ELG1 DNA repair inconclusive
